Our source for the Potency values is PubChem BioAssay (NCATS).

Common to all, as to experiment: qHTS profiling for inhibitors of Plasmodium falciparum proliferation (AID 504749); note: nearly all actives have a fitted effect of over 60% in size
Holding throughout (conditions): P. falciparum in erythrocytes, SYBR Green DNA, 72 h; series mostly up to 28.7 µM

One assay concerns CP217. Put shortly: (§1)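 Fluorescence of SYBR Green-bound parasite DNA, read at 485/535 nm, served as the growth measure. Infected erythrocytes were cultured with compound 72 h; artemisinin (0.29 uM) and DMSO wells defined the normalization range.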
The next assay relates to CP237. In a few lines: as §1
The subject of a further assay is CP238. Put shortly: as §1
Another assay has as its system CP247. Put shortly: as §1
A further assay concerns CP250. Put shortly: as §1
The test system of a further assay is CP252. In a few lines: as §1
The next assay has as its system CP256. In a few lines: as §1
In another assay the test system is CP260. Put shortly:
as §1

Another assay relates to CP262. In a few lines: as §1
For a further assay, the system named is CP265. Put shortly: as §1
Another assay deals with CP266. Put shortly: as §1
A further assay relates to CP268. In a few lines: as §1
Another assay concerns CP269. In a few lines: as §1
Another assay has as its system CP286. In a few lines:
as §1

The subject of a further assay is CP291. In a few lines: as §1
A further assay has as its system CP297. In a few lines:
as §1

Another assay deals with CP305. Put shortly:
as §1

A further assay has as its system CP315. Put shortly: as §1
For a further assay, the system named is CP325. In a few lines: as §1
Another assay relates to CP329. In a few lines:
as §1

Records with an inconclusive call do not appear. Active and inactive are the calls of the source. Calls come from the whole dose curve; as a rule, active = well fitted inhibition curve with a large enough effect; inconclusive = small, poorly fitted or top-dose-only effect; inactive = flat fitted curve, though single readings scatter.
Potency is the fitted concentration of half-maximal effect.

For `CC(C)CC(N(C)C)C1(c2ccc(Cl)cc2)CCC1` (stereo not drawn), the Potency entry in the assay with CP217, in the assay with CP237, in the assay on CP238, with CP247, in the assay on CP250 and in the assay on CP252 was “inactive” throughout. Further, the Potency result in the assay on CP256, in the assay with CP260, with CP262, with CP265, in the assay on CP266 and with CP268 was “inactive” throughout. Besides, the Potency result with CP269, in the assay on CP286, with CP291, in the assay on CP297, with CP305 and in the assay on CP315 was “inactive” in each case. In addition, the Potency result in the assay on CP325 and in the assay on CP329 was “inactive” throughout.
Regarding `CN1CCN(C(=O)O[C@H]2c3nccnc3C(=O)N2c2ccc(Cl)cn2)CC1`, the Potency result in the assay on CP217, with CP237, in the assay on CP238, with CP247, with CP250 and in the assay with CP252 was “inactive” throughout. Besides, the Potency result in the assay on CP256, in the assay on CP260, in the assay with CP262, with CP265, in the assay on CP266 and with CP268 was “inactive” in each case. Further, the Potency result in the assay on CP269, in the assay with CP286, in the assay with CP291, in the assay with CP297, with CP305 and in the assay with CP315 was “inactive” throughout. Moreover, the Potency result in the assay on CP325 and in the assay on CP329 was “inactive” throughout.
Consider `COc1ccc(C(CN(C)C)C2(O)CCCCC2)cc1` (stereo not drawn), for which the Potency entry in the assay with CP217, in the assay with CP238, in the assay with CP247, in the assay on CP250, with CP252 and with CP256 was “inactive” in each case. Moreover, the Potency entry with CP260, with CP262, in the assay on CP268, in the assay on CP269, in the assay with CP286 and with CP291 was “inactive” in each case. Moreover, the Potency result in the assay on CP305, in the assay on CP315 and in the assay with CP329 was “inactive” each time. In addition, the Potency in the assay on CP237 is 7.08 µM (active).
`NCC(O)c1ccc(O)cc1` (stereo not drawn): the Potency entry in the assay with CP217, in the assay on CP237, in the assay on CP238, in the assay on CP247, with CP250 and in the assay with CP252 was “inactive” each time. Further, the Potency result in the assay on CP256, in the assay with CP260, in the assay on CP262, in the assay on CP265, in the assay on CP268 and with CP269 was “inactive” each time. Besides, the Potency result with CP286, with CP291, in the assay with CP297, in the assay on CP305, in the assay on CP315 and in the assay on CP325 was “inactive” throughout. In addition, the Potency entry in the assay with CP329 is “inactive”.
For `CC(C)(C)CC(C)(C)c1ccc(O)cc1`, the Potency entry with CP217, with CP237, with CP238, in the assay on CP250, in the assay with CP252 and in the assay on CP256 was “inactive” throughout. The Potency result in the assay with CP260, with CP262, in the assay with CP265, with CP266, in the assay with CP268 and with CP269 was “inactive” each time. Besides, the Potency result in the assay on CP286, in the assay with CP291, in the assay with CP297, with CP305, with CP315 and with CP325 was “inactive” in each case. Also, the Potency entry in the assay with CP329 is “inactive”. Besides, the Potency in the assay on CP247 was 11.2 µM (active).
As for `CCOP(=S)(OCC)Oc1cc(C)nc(C(C)C)n1`, the Potency entry in the assay with CP217, in the assay with CP237, with CP238, in the assay with CP247, with CP250 and in the assay with CP252 was “inactive” throughout. Besides, the Potency result with CP256, in the assay on CP260, in the assay with CP262, in the assay on CP265, in the assay with CP266 and with CP268 was “inactive” in each case. The Potency entry in the assay with CP269, in the assay on CP286, in the assay with CP291, in the assay on CP297, in the assay on CP305 and in the assay on CP315 was “inactive” in each case. In addition, the Potency entry in the assay on CP325 and in the assay on CP329 was “inactive” in each case.
In the case of `CCC(C(N)=O)N1CCCC1=O` (stereo not drawn), the Potency entry in the assay with CP217, in the assay on CP237, in the assay on CP238, in the assay with CP247, in the assay on CP250 and in the assay with CP252 was “inactive” each time. Further, the Potency entry in the assay with CP256, in the assay on CP260, in the assay on CP265, in the assay on CP266, in the assay on CP268 and in the assay with CP269 was “inactive” throughout. Also, the Potency entry in the assay with CP286, in the assay on CP291, in the assay with CP297, with CP305, with CP315 and in the assay with CP325 was “inactive” each time. Also, in the assay on CP329, the Potency entry was “inactive”.
As for `Oc1cccc2cccnc12`, the Potency result with CP217, with CP237, in the assay with CP238, in the assay with CP247, in the assay on CP250 and in the assay on CP252 was “inactive” throughout. Besides, the Potency result with CP256, with CP260, with CP262, in the assay on CP265, with CP266 and in the assay with CP268 was “inactive” in each case. The Potency entry in the assay with CP269, in the assay on CP286, with CP291, in the assay with CP297, with CP305 and in the assay with CP315 was “inactive” in each case. In addition, the Potency result with CP325 and in the assay with CP329 was “inactive” each time.
For the compound `NN=C(N)N`, the Potency entry in the assay with CP217, in the assay on CP237, with CP238, in the assay on CP247, in the assay on CP250 and in the assay on CP252 was “inactive” throughout. For the same compound, the Potency result with CP256, with CP260, with CP262, in the assay with CP265, with CP266 and in the assay with CP268 was “inactive” throughout. Further, the Potency result with CP269, in the assay with CP286, with CP291, in the assay on CP297, in the assay with CP305 and in the assay on CP315 was “inactive” throughout. The Potency result in the assay on CP325 and in the assay on CP329 was “inactive” in each case.
For `CC(=O)Nc1cc([As](=O)(O)O)ccc1O`, the Potency result in the assay on CP217, in the assay on CP237, in the assay on CP238, in the assay with CP247, with CP250 and in the assay with CP252 was “inactive” each time. Besides, the Potency entry in the assay on CP256, in the assay on CP260, in the assay with CP262, with CP265, with CP266 and with CP268 was “inactive” each time. Besides, the Potency result in the assay on CP269, in the assay on CP286, with CP291, with CP297, with CP305 and in the assay on CP315 was “inactive” in each case. Besides, the Potency result with CP325 and in the assay on CP329 was “inactive” each time.
Turning to `COc1ccccc1N1CCNCC1`, the Potency result in the assay on CP217, in the assay with CP237, in the assay on CP238, in the assay with CP247, with CP250 and with CP252 was “inactive” each time. Further, the Potency result with CP256, in the assay on CP262, with CP265, in the assay on CP266, in the assay with CP268 and in the assay with CP269 was “inactive” throughout. Besides, the Potency entry in the assay on CP286, in the assay on CP291, with CP297, with CP305, with CP315 and in the assay on CP325 was “inactive” each time. Besides, the Potency entry in the assay on CP329 was “inactive”.
Consider `Cc1ncc(CNC(=O)N(CCCl)N=O)c(N)n1`, for which the Potency entry in the assay with CP217, in the assay with CP237, in the assay on CP238, with CP247, in the assay with CP250 and in the assay with CP252 was “inactive” throughout. Also, the Potency result in the assay with CP256, with CP260, with CP262, in the assay on CP265, with CP266 and with CP268 was “inactive” in each case. Also, the Potency result in the assay on CP269, in the assay on CP286, in the assay on CP291, in the assay on CP297, in the assay on CP305 and in the assay with CP315 was “inactive” each time. In addition, the Potency entry in the assay with CP325 and in the assay on CP329 was “inactive” each time.
With `O=C(NC(O)C(Cl)(Cl)Cl)NC(O)C(Cl)(Cl)Cl` (stereo not drawn), the Potency result in the assay with CP217, with CP237, in the assay with CP238, in the assay with CP247, in the assay on CP250 and in the assay on CP252 was “inactive” in each case. Besides, the Potency entry in the assay on CP256, in the assay with CP260, in the assay on CP262, in the assay with CP265, in the assay with CP266 and in the assay with CP268 was “inactive” throughout. The Potency entry in the assay with CP269, with CP286, in the assay on CP291, in the assay on CP297, with CP305 and in the assay on CP315 was “inactive” throughout. The Potency result in the assay with CP325 and in the assay on CP329 was “inactive” throughout.
